From ChEMBL document CHEMBL1201862, “PubChem BioAssay data set” (2004)
The campaign covered roughly 57,000 sequences. About 3,700 (6.5%) were called active. Rule as the data show it: active = GI50 up to about 1.1 µM and inactive = higher. A selection follows. Entries with a potency or affinity are not part of this list.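 Following 48 hours of exposure in 96-well plates, responses at five concentrations were used to interpolate endpoints linearly. GI50 marks 50% less growth.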

Each substance was assayed on ACHN (assay: NCI tumour cell line growth inhibition, 48 h).

Row | Substance | GI50
1 | CISPLATIN, CHEMBL11359 | 1.22 µM
2 | cis-Bis[[(trimethylsilyl)methyl]amino]tetrachloroplatinum(IV), CHEMBL2146191 | 6.25 µM
3 | [Bis(aminomethyl)dimethylsilane]dichloroplatinum (II), CHEMBL2146201 | 12.6 µM
4 | [Bis(aminomethyl)tetramethylenesilane]dichloropaltinum(II), CHEMBL2146205 | 12.3 µM
5 | [Bis(aminomethyl)pentamethylenesilane]dichloropaltinum(II), CHEMBL2146202 | 1.63 µM
6 | mu-(1,7-nanodiamine-N,N')bis-(cis-aminedichloroplatimum (II)), CHEMBL2146215 | 27.8 µM
7 | [Bis(aminomethyl)ethylmethylsilane]tetrachloroplatinum(IV), CHEMBL2146192 | 2.67 µM
8 | [Bis(aminomethyl)pentamethylenesilane]tetrachloropaltinum(IV), CHEMBL2146204 | 1.79 µM
9 | [Bis(aminomethyl)tetramethylenesilane]tetrachloropaltinum(IV), CHEMBL2146189 | 3.69 µM
10 | [Bis(aminomethyl)dimethylsilane]tetrachloroplatinum(IV), CHEMBL2146190 | 4.84 µM
11 | [Bis(aminomethyl)diethylsilane]tetrachloroplatinum(IV), CHEMBL2146203 | 2.99 µM
